This is part of a sample that, as a whole, favours compounds with a hit. Of some 83,000 tested, about 20% had one in any assay.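 Plates (96-well) were seeded with cells, treated with compound at one concentration, and incubated for 48 hours before percent growth was determined.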 Active and inactive are the calls of the source. How the source made its calls: active means growth percent below 10; inactive means the rest.
These compounds were tested on HL-60(TB) leukemia (assay: NCI-60 one-dose screen, 48 h (100 = growth as untreated, 0 = no growth, -100 = all killed)). Conditions: 10 µM unless noted.

`COc1ccc2nc3c(cc2c1)C(=O)CC(c1ccccc1)C3` (stereo not given) was tested. Which growth did it give?
The growth was -1.74% (active).

With `Cc1nc2cccc(NCc3ccc(C(=O)NO)cc3)c2c(=O)n1-c1ccccc1` as the compound, how does the growth read?
The growth was 27.2% (inactive).

How did the growth turn out when `Cc1ccc(NC2=CC(=O)C(=O)c3ccccc32)cc1` was run?
Its growth is 18.4% (inactive).

`CSc1nc(=O)n(Cc2ccc(Cl)cc2)c(=O)[nH]1` was tested. Which growth did it give?
Its growth is 105% (inactive).

How did the growth turn out when `C=C1C(=O)O[C@H]2[C@H]1CC/C(COC(=O)NCc1ccc(Cn3c(=O)sn(-c4ccc(C#N)cc4)c3=O)cc1)=C\CC[C@@]1(C)O[C@@H]21` was run?
The growth was -13.1% (active).

For `COC(=O)c1c2c(c(C)[n+]([O-])c1C)C(=O)C(NCc1ccccc1)=CC2=O`, which growth is on record?
Its growth is -2.98% (active).

`CN1CCCN(C(c2ccccc2)c2ccc(Cl)cc2)CC1` (stereo not given) was tested. Which growth did it give?
Its growth is 93.5% (inactive).

How did the growth turn out when `COc1ccc(C(c2cc(OC)c(OC)c(OC)c2)N2CCCCC2)cc1` (stereo not given) was run?
Its growth is 4.36% (active).

For `O=c1[nH]c2ccc(Br)cc2c2c1C(c1ccc(Cl)cc1)c1c(ncn3nc(-c4ccco4)nc13)O2` (stereo not given), which growth is on record?
The growth was 72.7% (inactive).

Which growth does the source give for `COc1cc2c(c(Br)c1N)-c1cc(Br)c(N)cc1C2=O` here?
Its growth is 88.9% (inactive).

With `CN(C)c1ccc(/C=N/NC(=O)CSc2nc3sc4c(c3c(=O)n2-c2ccccc2)CCCCC4)cc1` as the compound, how does the growth read?
The growth was 86.8% (inactive).

For `Cn1c2ccccc2c2c3c(c4c5ccccc5[nH]c4c21)C(=O)N(N)C3=O`, which growth is on record?
The growth was 81.8% (inactive).

For `CN(C(=O)NCc1cccc(F)c1Cl)[C@H](COC(=O)Nc1cc2ccccc2cn1)CC(O)CO` (stereo not given in full), which growth is on record?
Its growth is 90.5% (inactive).

Which growth does the source give for `CCN(CC)S(=O)(=O)c1ccc(O)c(NC(=O)c2[nH]c(C)c(C(C)=O)c2CCc2ccc(Cl)cc2)c1` here?
Its growth is 39.6% (inactive).

How did the growth turn out when `CCNc1ccc(-c2nc3ccccc3n3cccc23)cc1` was run?
Its growth is 86% (inactive).

Which growth does the source give for `Clc1ccc(C(SCc2ccccc2)SCc2ccccc2)cc1` here?
The growth was 97.6% (inactive).

For `O=[P@@]1(c2ccccc2)O[C@H](COCc2ccccc2)[C@@H](OCc2ccccc2)[C@H](OCc2ccccc2)[C@H]1O`, which growth is on record?
The growth was 98.5% (inactive).

`COc1ccc(-c2nn(-c3ccc(NC(=O)Nc4cc(C(F)(F)F)cc(C(F)(F)F)c4)cc3)cc2-c2ccncc2)cc1Cl` was tested. Which growth did it give?
The growth was 4.01% (active).

For `CC(=O)c1c[nH]c2ccc(-c3ccnc(Nc4ccc(NC(=O)C5CCCC5)c(CN5CCOCC5)c4)n3)cc12`, which growth is on record?
Its growth is -31.5% (active).

With `O=C(O)COc1ccc2c(=O)c3sc4c(=O)c5ccccc5c(=O)c4c3c(=O)c2c1` as the compound, how does the growth read?
Its growth is 42.7% (inactive).

With `O=C(NOCCO)c1ccc2cncn2c1Nc1ccc(I)cc1F` as the compound, how does the growth read?
The growth was 23.5% (inactive).

For `CCn1c(CN2CCN(Cc3ccccc3)CC2)nc2cc(NC(=O)c3cccs3)ccc21`, which growth is on record?
The growth was -51.2% (active).

With `CN(C)c1ccc(-c2cc(-c3ccc(Nc4nc(Nc5ccc(Cl)cc5)nc(Nc5ccc(Cl)cc5)n4)cc3)nc(N)c2C#N)cc1` as the compound, how does the growth read?
Its growth is 68% (inactive).

For `C=C1CC/C=C(\C)C(=O)C[C@@H]2[C@@H]1CC2(C)C`, which growth is on record?
Its growth is 105% (inactive).

`O=C(O)c1cccc(S(=O)(=O)c2ccccc2)c1` was tested. Which growth did it give?
The growth was 92% (inactive).

How did the growth turn out when `COc1ccc(-c2cc(-c3nnc(SC/C(=N\O)c4ccccc4)n3-c3ccccc3)c3ccccc3n2)cc1` was run?
The growth was 94.3% (inactive).

For `C/C(O)=C(/C=N/C(=S)Nc1ccccc1)C(=O)Nc1ccccc1C`, which growth is on record?
The growth was 94.7% (inactive).

For `O=[N+]([O-])c1ccc(OCCCOc2ccccc2)cc1`, which growth is on record?
The growth was 95.5% (inactive).

For `COc1ccc(Nc2ncnc3c2sc2nc(C)cc(C)c23)cc1`, which growth is on record?
Its growth is 97.9% (inactive).

Which growth does the source give for `Cc1c(F)cccc1NC(=O)c1sc2nc3c(cc2c1N)CCCCC3` here?
The growth was 6.49% (active).

How did the growth turn out when `C#C[C@@]1(O)[C@@H](CO)O[C@@H](n2ccc3c(N)ncnc32)[C@@H]1O` was run?
The growth was -25.5% (active).

How did the growth turn out when `CSc1nc2c(c(=O)n1C)N=C1c3ccccc3C(=O)C1C(c1ccccc1)N2` (stereo not given) was run?
Its growth is 84.5% (inactive).

Which growth does the source give for `O=C(CCCN1CCC(O)(c2ccc(Br)cc2)CC1)c1ccc(F)cc1` here?
Its growth is 72.5% (inactive).

How did the growth turn out when `CCC[S@@](=O)c1ccc2nc(NC(=O)OC)[nH]c2c1` was run?
The growth was 56.6% (inactive).

`C/C(=N\O)c1ccc(NC(=O)CSc2nnc(-c3cc(-c4ccc(S(N)(=O)=O)cc4)nc4ccccc34)n2-c2ccccc2)cc1` was tested. Which growth did it give?
The growth was 24.1% (inactive).

With `CN1CCN(CCCCCN=c2cc3c(=O)n(CCCCCN4CCN(C)CC4)c(=O)c4c(NCCCCCN5CCN(C)CC5)cc5c(O)n(CCCCCN6CCN(C)CC6)c(=O)c2c5c4-3)CC1` as the compound, how does the growth read?
Its growth is 51.5% (inactive).

With `COc1cc2ncnc(Nc3ccc(S(=O)(=O)Nc4cc(C)on4)cc3)c2cc1OCCCN1CCN(c2ccc(F)cc2)CC1` as the compound, how does the growth read?
The growth was 112% (inactive).

Which growth does the source give for `CCOC(=O)c1[nH]c(C)c(C(C)=O)c1C` here?
The growth was 102% (inactive).

Which growth does the source give for `FC(F)(F)c1ccc(-c2cnc(Cl)nc2NC2CCCCCC2)cc1` here?
The growth was -6.33% (active).

`N#Cc1c(NC(=O)c2ccccc2)sc2c1CCC(=O)C2` was tested. Which growth did it give?
The growth was -2.62% (active).
